Screening data from PubChem.
Luc counter: Kinase-Glo luciferase inhibition (counter-screen) | Q27757 | Kinase-Glo luciferase, ATP luminescence, 8 min | Potency, µM (highest dose often 38.3 µM), without a hit: at the highest dose activity change, negative = inhibition, actives largely listed as inhibitors | hit rate 0.28% among 200,000 | AID 1379; note: % is set by controls: 0 for no effect and ±100 for the full control effect; nearly all actives have a fitted effect of over 60% in size
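Kinase-Glo luciferase light output from ATP and luciferin was measured with 10 uM ATP, within the enzyme's linear range. Buffer: 50 mM imidazole pH 7.2, 50 mM KCl, 7 mM MgCl2, 0.01% Tween 20, 0.05% BSA; luminescence read after 8 min at ambient temperature.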
FLuc counter: firefly luciferase modulation, counter-screen for miR-21 project; P08659; purified FLuc, Km substrates, luminescence inhibition; Potency, µM (highest dose often 57.5 µM), inactives show top-dose activity change, negative = inhibition, most hits filed as inhibitors; hit rate 6.9% among 360,000; AID 588342;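 note: plate controls were vehicle for no effect and reference inhibitor for full effect; nearly all actives have a fitted effect of over 55% in size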
Target sequence (P08659 whole entry, looked up): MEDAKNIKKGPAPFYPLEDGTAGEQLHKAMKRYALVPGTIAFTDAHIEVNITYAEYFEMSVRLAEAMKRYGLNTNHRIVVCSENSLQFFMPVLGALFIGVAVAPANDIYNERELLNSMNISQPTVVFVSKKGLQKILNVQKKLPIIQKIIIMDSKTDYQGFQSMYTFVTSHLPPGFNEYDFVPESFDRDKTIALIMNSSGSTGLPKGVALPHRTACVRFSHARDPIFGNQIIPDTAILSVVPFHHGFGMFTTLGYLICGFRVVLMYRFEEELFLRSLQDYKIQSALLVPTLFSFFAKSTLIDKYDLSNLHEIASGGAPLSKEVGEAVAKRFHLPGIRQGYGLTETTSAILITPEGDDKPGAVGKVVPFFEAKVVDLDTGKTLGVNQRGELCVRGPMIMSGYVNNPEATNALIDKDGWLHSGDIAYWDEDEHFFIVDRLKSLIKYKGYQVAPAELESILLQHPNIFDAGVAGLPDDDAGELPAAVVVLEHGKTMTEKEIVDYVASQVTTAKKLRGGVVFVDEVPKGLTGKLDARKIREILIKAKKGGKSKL
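Purified P. pyralis luciferase (10nM final) with 10uM D-luciferin and 10uM ATP (Km levels) in 50mM Tris acetate pH 7.5, 10mM Mg acetate, 0.01% Tween-20, 0.05% BSA; qHTS 6-point titration, ~60 µM downward; luminescence read.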
ELG1 genotoxic: induces genotoxicity in HEK293T cells with luciferase-tagged ELG1 | HEK293T ELG1-luciferase reporter, luminescence, 16 h | hit rate 1.3% among 330,000 | Potency, µM (doses to about 46 µM), for inactives: top-dose activity change, positive = activation, most hits filed as activators; note: % of control where 0% means no effect; nearly all actives have a fitted effect of over 60% in size
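Screening used a luciferase reporter fused to human ELG1 in HEK293T cells. Luminescence was read on a CCD plate imager after 16 hr exposure and 30 min ONE-Glo incubation.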
Rab9 prom act: activates the Rab9 promoter. Huh7 Rab9 promoter-luciferase reporter, luminescence, 24 h. Potency, µM (doses to about 9.22 µM), without a hit: top-dose activation, negative = inhibition, usual class: activators. hit rate 2.8% among 320,000; note: % of control where 0% means no effect; nearly all actives have a fitted effect of over 60% in size
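Quantitative HTS format; Huh7 Rab9-luciferase reporter cells (1500/well) receive compound 2 h post-plating, incubate 24 h at 37 °C, then get luciferase reagent for 10 min before luminescence reading.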
SMN2 splice enh: enhancers of SMN2 splice variant expression | hit rate 2.8% among 210,000 | AID 1458 | Potency, µM (series often up to 46.1 µM), for the others: top-dose activity change, positive = activation, most hits filed as activators | HEK293 SMN2-luciferase splicing reporter, luminescence, 30-36 h; note: % of control where 0% means no effect; nearly all actives have a fitted effect of over 55% in size
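qHTS luciferase splicing reporter: luminescence rises when SMN2 exon 7 is included in transfected HEK293 cells. Compound exposure lasted 30-36 h at 37C, with 4.5 mM final sodium butyrate as control, followed by a ONE-Glo read.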
NPC1 promoter act: activators of NPC1 promoter. Huh7 NPC1 promoter luciferase reporter, 24 h. hit rate 2.4% among 320,000. Potency, µM (series often up to 9.22 µM), inactives show at the top dose activation, most hits filed as activators; note: % of control where 0% means no effect; nearly all actives have a fitted effect of over 60% in size
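Luciferase expression driven by the NPC1 promoter was measured in stably transfected Huh7 cells after a 24 h compound incubation, using a luciferase reagent and a luminescence read.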
Active calls of the source: *; ? = inconclusive; . = no result shown; [ ] = remark or other dose. Shown are actives, neighbours in structure and some others; about 7.3% of the full set was active somewhere. Calls come from the whole dose curve; as a rule, active = well fitted curve in the direction sought with a large enough effect; inconclusive = small, poorly fitted or top-dose-only effect, or another doubt; inactive = no such curve, though single readings can be large; an effect the other way counts as inactive or inconclusive. Potency is the fitted concentration of half-maximal effect.

SMILES	Luc counter	FLuc counter	ELG1 genotoxic	Rab9 prom act	SMN2 splice enh	NPC1 promoter act
Cc1ccc(OCc2nc(-c3ccc(C(=O)N4CCN(c5ccc(Cl)cc5)CC4)cc3)oc2C)cc1	.	-1.6%	.	.	2.4%	.
O=C(Nc1nnc(CCc2ccccc2)s1)c1cccs1	2.3%	?	8.2%	?	25.9%	?
O=C(Nc1nnc(SCc2ccccc2)s1)C1=COCCO1	.	?	?	3.55µM*	.	3.55µM*
NC(=O)c1cccc2c3c([nH]c12)CCCC3	-4.3%	23.9µM*	8.2%	-4.5%	-4.1%	13.6%
N#C/C(=N\O)c1nc(-c2ccccc2)cs1	-0.4%	-10.5%	0.0%	1.4%	-8.7%	1.3%
Cc1nnc(SC(C)C(=O)Nc2ncc(Cl)cc2Cl)n1Cc1ccccc1 (stereo unspecified)	0.2%	-1.2%	-1.4%	-0.1%	-5.9%	2.6%
Cc1cc(O)c(C(C)C)cc1N=Cc1ccccc1O	-2.1%[7.66 µM]	-0.4%	-0.3%	-1.2%	-11.6%[9.22 µM]	4.1%
CC(C)(C)c1csc(NC(=O)c2ccc(Cl)s2)n1	1.8%	6.75µM*	3.5%	?	-17.0%	?
Cc1ccc(Nc2nc(-c3sc(N)nc3C)cs2)cc1	.	2.13µM*	?	2.24µM*	.	0.794µM*
CCc1ccccc1OCC(=O)Nc1cccc(S(=O)(=O)NC2=NCCC2)c1	.	19µM*	1.0%	1.2%	.	1.7%
COc1cc(NC(=O)c2cc(C)on2)cc(C(=O)Nc2cccc(C(F)(F)F)c2)c1	.	?	-5.1%	-7.6%	.	?
CSc1ccccc1OCc1cc(C(=O)NCCC2CCCCO2)no1 (stereo unspecified)	.	?	7.7%	14.4%	.	?
O=C(Nc1ccc(NC(=O)c2cccs2)cn1)c1ccccc1	-9.7%	5.36µM*	?	1.12µM*	15.8µM*	2.24µM*
COc1ccc(-c2nc(SCC(=O)Nc3c(F)cccc3F)n[nH]2)cc1	.	12µM*	16.2%	-3.1%	.	-0.7%
Cc1ccc(-c2nc(SCC(=O)Nc3cc(S(=O)(=O)N4CCCCC4)ccc3Cl)n[nH]2)cc1	-2.5%	15.1µM*	0.5%	-7.2%	5.4%[1.84 µM]	-5.4%
CCC1CSC(Nc2ccc(C(=O)/C=C/c3ccc(OC)c(OC)c3)cc2)=N1 (stereo unspecified)	-0.3%	23.9µM*	-17.4%	-19.0%	-59.3%	-15.4%
Cc1ccc(NC(=O)/C(C#N)=C(\N)C(Cl)(Cl)Cl)nc1	-6.3%	2.13µM*	?	?	.	?
COc1cc(NC(=S)N2CCN(CCO)CC2)c(OC)cc1Cl	-0.2%	0.2%	3.1%	1.2%	-4.6%	-3.0%
CCOC(=O)c1c(C)[nH]c(C(=O)CSc2nc3ccccc3o2)c1C	-2.5%	8.6%	5.5%	-1.9%	0.316µM*	-5.2%
Nc1cc(C(=O)O)c(N)c2c1C(=O)c1ccccc1C2=O	.	19µM*	-0.1%	0.4%	.	1.4%
CCCN1Cc2cccc(C(=O)Nc3ccc4c(c3)OCO4)c2C1=O	-1.4%	?	9.2%	0.5%	.	-1.5%
Cc1oc(-c2ccccc2)cc1C(=O)Nc1cccc(/C=C/C(=O)O)c1	4.8%	15.1µM*	1.4%	-0.5%	3.5%	-1.3%
COc1cc(C(=O)Nc2ccc(C)cn2)c([N+](=O)[O-])cc1OC	1.4%	-0.1%	2.3%	-0.5%	2.7%	-9.2%
COc1ccccc1C(=O)NCC(=O)OCc1csc(-c2ccccc2)n1	-0.8%	-14.2%	6.2%	11.1%	?	1.1%
CCOc1ccc(-n2nnnc2SCC(=O)c2ccccc2)cc1	-4.3%	?	9.8%	-2.2%	-17.9%	24.2%
COc1ccccc1C(=O)Nc1nnc(-c2ccc(F)cc2)s1	.	4.78µM*	13.8%	4.47µM*	.	3.16µM*
C/C(=N\Nc1nc2ccccc2c(=O)n1O)c1ccco1	.	10.7µM*	?	3.16µM*	.	29.5%
